# Reference: PubChem BioAssay (EPA / NIEHS)
# Where “and” joins values, the source holds several entries; their conditions need not be identical. Equal entries are not always repeated. Some structures have more than one record in an assay (separate samples or runs), and their calls can disagree. Calls of active or inactive are those of the source. The calls were made as follows: active = hit-call score of the fitted dose curve at least 0.9, where 1 is the maximum; inactive = score below 0.9.
# Read-out: Matrix Metallopeptidase 1 (MMP1), MMP1 (gene 4312)
# Test: BSK_hDFCGF_MMP1: BioMAP Diversity Plus: hDFCGF Assay for Matrix Metallopeptidase 1 (MMP1) Biomarker Activity (AID 2283064)
# Details: primary human foreskin fibroblasts; actives raise or lower the signal
# Experimental: BSK_hDFCGF is a cell-based, multiplexed-readout assay that uses foreskin fibroblast, a human skin primary cell, with measurements taken at 24 hours after chemical dosing in a 96-well plate.BSK_hDFCGF_MMP1 is an assay component measured in the BSK_hDFCGF assay. It measures MMP-1 antibody related to regulation of gene expression using ELISA technology.Data from the assay component BSK_hDFCGF_MMP1 was analyzed into 1 assay endpoint. This assay endpoint, BSK_hDFCGF_MMP1, was analyzed with bidirectional fitting relative to DMSO as the negative control and baseline of activity. Using a type of binding reporter, gain or loss-of-signal activity can be used to understand changes in the signaling as they relate to the gene MMP1. Furthermore, this assay endpoint can be referred to as a primary readout, because this assay has produced multiple assay endpoints where this one serves a signaling function. To generalize the intended target to other relatable targets, this assay endpoint is annotated to the protease intended target family, where the subfamily is matrix metalloproteinase.
# The levels of cell surface (or secreted, indicated by the prefix "s") biomarker endpoints were measured by ELISA. Overt cytotoxicity to cells in confluent adherent cultures (all systems other than the BT system) was assessed by measuring total protein levels using sulforhodamine B (SRB) staining in parallel cultures at the time of biomarker measurements, indicated as SRB endpoints. For proliferation assays for adherent cell types, individual cell types are cultured at sub-confluence and relative cell numbers quantified by SRB staining at time points optimized for each system (48 h: 3C and CASM3C systems; 72 h: BT and HDF3CGF systems; 96 h: SAg system). SRB was performed by staining cells with 0.1% SRB after fixation with 10% TCA and reading wells at 560 nm.Viability and proliferation of PBMC (T cells) was quantified by Alamar Blue reduction for the SAg and BT systems. For PBMC viability (referred to as PBMC Cytotoxicity within the assay endpoint names), cells were plated (75,000/well in a 96-well plate) and then chemical samples added for 1 h before addition of activators, SEB and TSST-1 (20 ng/mL final concentration each). Cells were incubated for 90 h. Then, Alamar Blue (20 uL/well) (Invitrogen, Cat DAL1100) was added for 6 h, and the plates were read with a fluorescence microplate reader at 546/580 nm (excitation/emission). For PBMC proliferation, cells were plated and activated as above but incubated for only 16 h prior to addition of Alamar Blue. Plates were read after 6 h.
SMILES,outcome,AC50
CC(C)CC(=O)CC(C)CC(C)C (stereo not drawn),inactive,–
Oc1cccc2ccccc12,inactive,–
COc1ccc(C(=O)c2ccccc2O)c(O)c1,inactive,–
CCC(C)=NO,inactive,–
CCCCCCCCCCCCCCCCCC[N+](C)(C)C,–,7.66 µM (active)
CCCCCCCCCCC1CO1 (stereo not drawn),–,20 µM (active)
Cc1c(C(N)=O)cc([N+](=O)[O-])cc1[N+](=O)[O-],inactive,–
CN(C)Cc1cc(C(C)(C)C)c(O)c(C(C)(C)C)c1,inactive,20 µM (active)
COc1cc(CNC(=O)CCCC/C=C/C(C)C)ccc1O,inactive,–
CN(C)c1ccc(C(c2ccccc2)c2ccc(N(C)C)cc2)cc1,inactive,–
Sc1nc2ccccc2s1,inactive,–
C1CN(CCOCCN2CCOCC2)CCO1,inactive,–
COC(=O)/C=C\C(=O)OC,inactive,–
O=[N+]([O-])c1cc(S(=O)(=O)Nc2ccccc2)ccc1Nc1ccccc1,–,30.9 µM (active) and 36.7 µM (active)
CN(C)CCC(c1ccc(Cl)cc1)c1ccccn1 (stereo not drawn),inactive,–
Cc1cccnc1,inactive,–
COc1ccccc1Oc1c(NS(=O)(=O)c2ccc(C(C)(C)C)cc2)nc(-c2ncccn2)nc1OCCO,inactive,–
CC[N+](CC)(CC(=O)Nc1c(C)cccc1C)Cc1ccccc1,inactive,–
CCC[Si](OC(C)=O)(OC(C)=O)OC(C)=O,inactive,–
CCCCCCCCCC/C=C/C1CC(=O)OC1=O (stereo not drawn),inactive,–
Cc1cc(-n2nc3ccc(Cl)cc3n2)c(O)c(C(C)(C)C)c1,inactive,–
OC(C(F)(F)F)(C(F)(F)F)C(O)(C(F)(F)F)C(F)(F)F,inactive,–
O=C(C(=O)c1ccccc1)c1ccccc1,inactive,–
CC(C)C1OCCN1CCOC(=O)NCCCCCCNC(=O)OCCN1CCOC1C(C)C (stereo not drawn),inactive,–
CCCCC(CC)COC(=O)C=Cc1ccc(OC)cc1 (stereo not drawn),inactive,–
CC[N+](CC)(CC(=O)Nc1c(C)cccc1C)Cc1ccccc1 (tested in a mixture with another compound),inactive,–
CCCCCCC(O)CCCCCCCCCCC(=O)OC (stereo not drawn),inactive,–
